PubChem BioAssay

Test system: Noggin (protein binding on small-molecule microarray)
Assay: Noggin binders on small-molecule microarray, primary screen, biochemical, 635/667 nm fluorescence (AID 1095);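 note: score merges 667 nm feature fluorescence with signal to noise over triplicate slides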
Conditions: 635 nm fluorescence, higher = more signal

Compound	composite z-score
COC(=O)CC=C[C@@H](C)[C@@H](C=NOC[C@H]1O[C@H](c2ccccc2)C=C[C@@H]1Oc1ccc(OC)cc1)NS(=O)(=O)c1ccc(C)cc1	-0.882
C=CC1=C[C@H](O)[C@@H]2O[C@@H]2C12OCCCO2	0.412
COC(=O)CC=C[C@@H](C)[C@H](OCc1cccc(-c2ccccc2)c1)C1CCCCC1	-0.274
CC(C)CON=C1C[C@@H](O)[C@@H](O)[C@@H]2[C@@H]3C(=O)N(Cc4ccc5c(c4)OCO5)C(=O)[C@@H]3CC[C@H]12	1.38
COc1ccc(O[C@H]2C=C[C@@H](c3ccccc3)O[C@@H]2CON=C(C)C)cc1	-0.0668
COC(=O)CC=C[C@@H](C)[C@@H](C=NOC(C)CN1CCCc2nc(C)c(C)cc21)OC (stereo partly specified)	0.541
CC(C)(C)N1C(=O)[C@H]2[C@H]3[C@H](O)[C@H](O)CC(=NO[C@@H]4O[C@H](CO)[C@@H](O)[C@H](O)[C@H]4O)[C@H]3CC[C@H]2C1=O	0.593
C#CCCCON=C1C[C@@H](O)[C@@H](O)[C@@H]2[C@@H]3C(=O)N(C(C)(C)C)C(=O)[C@@H]3CC[C@H]12	-0.532
CCOC(=O)NN=C1C[C@@H](O)[C@@H](O)[C@@H]2[C@@H]3C(=O)N([C@@H](C)c4ccccc4)C(=O)[C@@H]3CC[C@H]12	0.264
COC(=O)[C@@H]1CC[C@H](C)[C@@H](c2ccc(C)cc2)N1C(=O)c1ccc(C=NO[C@H](C)c2cn([C@H](CO)Cc3ccccc3)nn2)cc1	1.19
CCOC(=O)CCN1C(=O)[C@H]2[C@H]3[C@H](O)[C@H](O)CC(=NNC(=O)OCc4ccccc4)[C@@H]3CC[C@H]2C1=O	0.713
